Columns and labels:
Conditions in all cases: concentration: 1 μM, replicates: in singlicate; n = 1
CLK2 = test system: CLK2
CLK3 = test system: CLK3
CLK4 = test system: CLK4
CSF1R-autoinhibited = test system: CSF1R-autoinhibited
CSF1R = test system: CSF1R
CSK = test system: CSK
CSNK1A1L = test system: CSNK1A1L
CSNK1A1 = test system: CSNK1A1
CSNK1D = test system: CSNK1D
CSNK1E = test system: CSNK1E
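Also: KINOMEscan kinase panel screen.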

Row | SMILES | %Inh (CLK2) | %Inh (CLK3) | %Inh (CLK4) | %Inh (CSF1R-autoinhibited) | %Inh (CSF1R) | %Inh (CSK) | %Inh (CSNK1A1L) | %Inh (CSNK1A1) | %Inh (CSNK1D) | %Inh (CSNK1E)
1 | COC(=O)Nc1nc2cc(Oc3ccc(NC(=O)Nc4cccc(SC)c4)cc3)ccc2[nH]1.Cl [GW697999] | 32% | 23% | 24% | 53% | 99.6% | 0% | 6% | 0% | 17% | 22%
2 | O=C1NC(=O)C(c2ccccc2Cl)=C1Nc1cccc(Cl)c1 [SB-342409] | 73% | 7% | 28% | 0% | 33% | 0% | 9% | 0% | 16% | 17%
3 | Fc1cc(Cl)ccc1Nc1ccnc2cc(-c3ccc(CN4CCSCC4)o3)ccc12 [GW560106] | 0% | 0% | 22% | 52% | 92.3% | 13% | 0% | 0% | 6% | 27%
4 | O=C(O)C(F)(F)F.O=c1[nH]ccc2nc(N[C@@H]3CCNC3)nc(Nc3cc(Cl)cc(Cl)c3)c12 [GSK2188764] | 95.9% | 34% | 82% | 0% | 69% | 18% | 56% | 94% | 79% | 91.3%
5 | Cl.Cl.NCC(NC(=O)c1cc(-c2cccnc2)c(-c2ccnc3[nH]ccc23)s1)c1ccccc1 (stereo not drawn) [GSK1323434] | 51% | 12% | 60% | 30% | 44% | 0% | 77% | 91.5% | 96.7% | 99%
6 | CC(C)c1nc(-c2ccc(F)c(NS(=O)(=O)c3c(F)cccc3F)c2)c(-c2ccnc(Nc3ccc(N4CCOCC4)nc3)n2)s1 [GSK1804250] | 9% | 6% | 21% | 14% | 94.5% | 97.4% | 19% | 10% | 33% | 36%
7 | Fc1cc(Cl)ccc1Nc1ccnc2cc(-c3ccc(CN4CCOCC4)o3)ccc12 [GW560109] | 0% | 0% | 15% | 7% | 94.2% | 33% | 0% | 11% | 19% | 4%
8 | Cc1ccc(C)c(NC(=O)Nc2ccc(C)c(-c3ccc(C(=O)Nc4ccncc4)cc3)c2)c1 [GSK1398473] | 0% | 3% | 0% | 0% | 89% | 0% | 11% | 0% | 0% | 30%
9 | Cc1ccccc1CC(=O)N1CCc2cc(-c3cn(C)c4ncnc(N)c34)ccc21 [GSK2603346] | 0% | 6% | 0% | 0% | 89% | 0% | 22% | 9% | 9% | 84%

Source: publication PMC5540273 (PLoS ONE, 2017)
